Assays:
Assay in all cases: DAPPL (digital affinity profiling via proximity ligation, sequencing); 10 mM Tris-HCl pH 7.5, 50 mM NaCl, 1 mM DTT, 4% glycerol, room temperature, 30 min; GST-TFs on glutathione beads, 16-mer random dsDNA library, 0.1% formaldehyde crosslink after washing; high values mean tight binding
[1] = target: T1, FEV (Homo sapiens, UniProt Q99581 1-238); conditions: protein: recombinant; tags: N-terminal GST; dsDNA, one strand shown
T1 sequence: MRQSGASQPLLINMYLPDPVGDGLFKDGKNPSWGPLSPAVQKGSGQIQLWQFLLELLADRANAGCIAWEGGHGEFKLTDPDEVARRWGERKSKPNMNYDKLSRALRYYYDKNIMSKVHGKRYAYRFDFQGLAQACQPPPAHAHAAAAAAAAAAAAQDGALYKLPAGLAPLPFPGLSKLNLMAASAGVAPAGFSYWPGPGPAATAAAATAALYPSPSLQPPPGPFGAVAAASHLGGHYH
How it was run: (§1)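 Human transcription factors were made in yeast as GST fusions, captured on glutathione beads and barcoded with DNA. With a tag-only sample included, the pool was incubated with 200 nmole of a random double-stranded 16-mer DNA library in Tris/NaCl/DTT/glycerol buffer at room temperature for 30 min, then crosslinked with 0.1% formaldehyde after washing, ligated by proximity, amplified and sequenced. For binding signal, each hexamer's read frequency for a factor is divided by its frequency for the tag-only sample.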

[2] = target: ETV5 (Homo sapiens, UniProt P41161 1-510); conditions: protein: recombinant; tags: N-terminal GST; dsDNA, one strand shown
Sequence of ETV5 (P41161 whole entry): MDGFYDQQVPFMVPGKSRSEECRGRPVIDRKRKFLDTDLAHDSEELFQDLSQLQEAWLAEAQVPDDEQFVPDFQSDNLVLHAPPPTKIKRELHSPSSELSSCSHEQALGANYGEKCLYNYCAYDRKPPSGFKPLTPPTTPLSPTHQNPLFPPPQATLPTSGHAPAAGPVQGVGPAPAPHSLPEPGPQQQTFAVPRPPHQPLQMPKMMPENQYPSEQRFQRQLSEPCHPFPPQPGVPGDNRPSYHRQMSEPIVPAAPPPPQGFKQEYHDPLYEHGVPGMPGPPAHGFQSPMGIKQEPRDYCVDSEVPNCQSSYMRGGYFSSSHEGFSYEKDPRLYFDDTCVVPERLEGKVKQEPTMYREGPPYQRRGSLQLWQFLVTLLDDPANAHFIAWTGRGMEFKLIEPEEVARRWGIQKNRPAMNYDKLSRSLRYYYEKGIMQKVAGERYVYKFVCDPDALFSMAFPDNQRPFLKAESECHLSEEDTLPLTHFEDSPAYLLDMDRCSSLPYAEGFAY
How it was run: as §1

[3] = target: HSF1 (Homo sapiens, UniProt Q00613 1-529); conditions: protein: recombinant; tags: N-terminal GST; chain copies: 3; dsDNA, one strand shown
Sequence of HSF1 (Q00613 whole entry): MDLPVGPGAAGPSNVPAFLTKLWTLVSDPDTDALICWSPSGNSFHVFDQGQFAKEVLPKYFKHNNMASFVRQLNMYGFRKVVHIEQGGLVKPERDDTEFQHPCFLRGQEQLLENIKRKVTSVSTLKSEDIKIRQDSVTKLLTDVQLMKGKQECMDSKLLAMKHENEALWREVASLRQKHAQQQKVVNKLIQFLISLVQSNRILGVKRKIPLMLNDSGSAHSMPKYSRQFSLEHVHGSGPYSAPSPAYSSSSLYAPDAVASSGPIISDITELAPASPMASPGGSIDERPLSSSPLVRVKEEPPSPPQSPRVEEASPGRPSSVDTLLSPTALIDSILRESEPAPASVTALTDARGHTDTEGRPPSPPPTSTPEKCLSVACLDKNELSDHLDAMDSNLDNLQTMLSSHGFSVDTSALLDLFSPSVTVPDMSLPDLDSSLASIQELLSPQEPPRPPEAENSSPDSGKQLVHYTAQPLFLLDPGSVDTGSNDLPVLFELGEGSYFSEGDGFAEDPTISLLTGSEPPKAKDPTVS
How it was run: as §1

[4] = target: T2, SPIC (Homo sapiens, UniProt Q8N5J4 1-248); conditions: protein: recombinant; tags: N-terminal GST; dsDNA, one strand shown
T2 sequence: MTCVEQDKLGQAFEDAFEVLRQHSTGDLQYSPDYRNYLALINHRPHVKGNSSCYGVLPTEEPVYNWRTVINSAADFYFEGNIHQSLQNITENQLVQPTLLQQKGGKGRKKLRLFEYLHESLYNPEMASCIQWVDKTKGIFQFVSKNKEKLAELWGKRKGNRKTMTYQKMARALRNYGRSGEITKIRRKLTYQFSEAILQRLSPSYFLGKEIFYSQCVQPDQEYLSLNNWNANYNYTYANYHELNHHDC
How it was run: as §1

[5] = target: ELF4 (Homo sapiens, UniProt Q99607 1-663); conditions: protein: recombinant; tags: N-terminal GST; dsDNA, one strand shown
Sequence of ELF4 (Q99607 whole entry): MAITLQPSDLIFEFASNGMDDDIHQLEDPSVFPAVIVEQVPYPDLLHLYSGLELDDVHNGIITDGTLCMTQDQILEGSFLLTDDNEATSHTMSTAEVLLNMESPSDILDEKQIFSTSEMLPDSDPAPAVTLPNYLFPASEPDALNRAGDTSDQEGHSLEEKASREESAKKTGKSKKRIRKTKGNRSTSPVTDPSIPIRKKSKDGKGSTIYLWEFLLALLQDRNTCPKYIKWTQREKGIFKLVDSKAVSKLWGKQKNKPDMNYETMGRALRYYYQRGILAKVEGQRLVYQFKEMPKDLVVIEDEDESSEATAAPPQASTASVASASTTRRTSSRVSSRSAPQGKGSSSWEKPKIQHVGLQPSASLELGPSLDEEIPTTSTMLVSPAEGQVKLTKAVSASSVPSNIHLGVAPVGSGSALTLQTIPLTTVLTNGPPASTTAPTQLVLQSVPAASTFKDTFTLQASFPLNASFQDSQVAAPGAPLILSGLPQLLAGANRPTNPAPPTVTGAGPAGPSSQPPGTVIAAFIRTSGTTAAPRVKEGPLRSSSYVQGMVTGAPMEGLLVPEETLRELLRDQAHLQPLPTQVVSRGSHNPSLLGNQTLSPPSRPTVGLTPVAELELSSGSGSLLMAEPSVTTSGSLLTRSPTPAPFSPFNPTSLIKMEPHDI
How it was run: as §1

[6] = target: T3, ELK4 (Homo sapiens, UniProt P28324-2 1-405); conditions: protein: recombinant; tags: N-terminal GST; dsDNA, one strand shown
T3 sequence: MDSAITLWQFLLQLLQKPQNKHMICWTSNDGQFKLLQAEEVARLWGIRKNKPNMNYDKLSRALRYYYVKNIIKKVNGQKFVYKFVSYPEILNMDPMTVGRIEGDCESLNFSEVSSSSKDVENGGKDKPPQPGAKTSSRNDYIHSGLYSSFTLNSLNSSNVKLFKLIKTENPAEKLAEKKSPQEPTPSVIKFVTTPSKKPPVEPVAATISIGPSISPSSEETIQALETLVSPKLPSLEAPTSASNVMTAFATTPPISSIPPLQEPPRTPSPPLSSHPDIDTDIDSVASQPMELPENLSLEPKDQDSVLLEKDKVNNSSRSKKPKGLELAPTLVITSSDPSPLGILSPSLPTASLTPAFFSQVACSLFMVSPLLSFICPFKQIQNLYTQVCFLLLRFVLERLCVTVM
How it was run: as §1

[7] = target: T4, ETV2 (Homo sapiens, UniProt O00321 1-342); conditions: protein: recombinant; tags: N-terminal GST; dsDNA, one strand shown
T4 sequence: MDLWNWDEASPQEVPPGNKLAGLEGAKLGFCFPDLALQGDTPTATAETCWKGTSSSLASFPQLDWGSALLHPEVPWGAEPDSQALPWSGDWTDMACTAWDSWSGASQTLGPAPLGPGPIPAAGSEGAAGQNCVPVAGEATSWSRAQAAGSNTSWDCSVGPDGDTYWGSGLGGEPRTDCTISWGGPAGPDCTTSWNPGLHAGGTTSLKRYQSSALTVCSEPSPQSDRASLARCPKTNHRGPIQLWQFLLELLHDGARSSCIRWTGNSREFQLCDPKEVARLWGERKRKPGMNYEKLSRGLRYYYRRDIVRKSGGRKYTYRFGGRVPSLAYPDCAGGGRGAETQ
How it was run: as §1

[8] = target: T5, ELF3 (Homo sapiens, UniProt P78545 1-371); conditions: protein: recombinant; tags: N-terminal GST; dsDNA, one strand shown
T5 sequence: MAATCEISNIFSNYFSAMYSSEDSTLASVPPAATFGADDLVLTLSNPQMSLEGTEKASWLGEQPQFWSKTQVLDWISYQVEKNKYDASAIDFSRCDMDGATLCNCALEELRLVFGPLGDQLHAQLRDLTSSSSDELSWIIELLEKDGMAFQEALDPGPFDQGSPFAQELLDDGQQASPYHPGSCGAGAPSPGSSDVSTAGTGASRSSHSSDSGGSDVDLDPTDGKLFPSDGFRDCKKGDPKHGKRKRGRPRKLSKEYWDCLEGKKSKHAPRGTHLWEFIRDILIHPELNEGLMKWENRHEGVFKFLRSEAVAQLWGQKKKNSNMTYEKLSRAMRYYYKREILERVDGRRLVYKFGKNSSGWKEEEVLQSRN
How it was run: as §1

[9] = target: CRX (Homo sapiens, UniProt O43186 1-299); conditions: protein: recombinant; tags: N-terminal GST; dsDNA, one strand shown
Sequence of CRX (O43186 whole entry): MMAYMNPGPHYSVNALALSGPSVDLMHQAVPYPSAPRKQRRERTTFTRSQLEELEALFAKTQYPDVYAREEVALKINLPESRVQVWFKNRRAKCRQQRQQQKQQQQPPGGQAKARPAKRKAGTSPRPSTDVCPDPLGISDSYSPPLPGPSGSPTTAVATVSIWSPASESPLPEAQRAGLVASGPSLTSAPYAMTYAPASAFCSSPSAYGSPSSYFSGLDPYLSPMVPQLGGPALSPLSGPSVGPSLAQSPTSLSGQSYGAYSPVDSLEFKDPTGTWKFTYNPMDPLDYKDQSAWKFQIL
How it was run: as §1

[10] = target: ETV1 (Homo sapiens, UniProt P50549 1-477); conditions: protein: recombinant; tags: N-terminal GST; dsDNA, one strand shown
Sequence of ETV1 (P50549 whole entry): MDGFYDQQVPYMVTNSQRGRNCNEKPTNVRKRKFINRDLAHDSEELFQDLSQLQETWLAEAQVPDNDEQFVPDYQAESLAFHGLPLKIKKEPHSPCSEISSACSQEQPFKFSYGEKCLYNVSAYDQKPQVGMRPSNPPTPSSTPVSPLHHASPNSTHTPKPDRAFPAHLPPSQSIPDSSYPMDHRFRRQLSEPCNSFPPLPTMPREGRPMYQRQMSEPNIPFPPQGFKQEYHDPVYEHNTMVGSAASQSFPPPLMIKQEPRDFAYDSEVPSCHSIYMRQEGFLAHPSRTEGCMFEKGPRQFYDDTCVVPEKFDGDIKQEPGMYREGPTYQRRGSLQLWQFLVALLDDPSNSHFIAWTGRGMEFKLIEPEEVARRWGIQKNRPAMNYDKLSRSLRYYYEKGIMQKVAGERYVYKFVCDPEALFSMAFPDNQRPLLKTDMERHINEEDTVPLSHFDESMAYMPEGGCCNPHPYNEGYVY
How it was run: as §1

[11] = target: T6, ERF (Homo sapiens, UniProt P50548 1-548); conditions: protein: recombinant; tags: N-terminal GST; dsDNA, one strand shown
T6 sequence: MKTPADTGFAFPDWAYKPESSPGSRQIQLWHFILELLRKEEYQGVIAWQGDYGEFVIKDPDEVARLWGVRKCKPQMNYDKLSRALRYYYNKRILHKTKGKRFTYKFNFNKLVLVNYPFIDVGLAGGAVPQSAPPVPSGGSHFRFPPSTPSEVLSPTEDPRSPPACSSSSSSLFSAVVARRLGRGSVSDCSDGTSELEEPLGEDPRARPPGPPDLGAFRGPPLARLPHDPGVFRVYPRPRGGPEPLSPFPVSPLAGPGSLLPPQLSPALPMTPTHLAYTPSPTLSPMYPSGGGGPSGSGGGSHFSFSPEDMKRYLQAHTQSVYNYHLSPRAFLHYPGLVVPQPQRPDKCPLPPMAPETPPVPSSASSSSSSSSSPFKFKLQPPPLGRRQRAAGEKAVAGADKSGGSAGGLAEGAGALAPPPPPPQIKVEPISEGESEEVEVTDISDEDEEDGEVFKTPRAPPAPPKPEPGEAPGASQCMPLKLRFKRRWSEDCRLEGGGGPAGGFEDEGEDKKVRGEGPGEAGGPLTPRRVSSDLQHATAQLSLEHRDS
How it was run: as §1

[12] = target: T7, ETV3L (Homo sapiens, UniProt Q6ZN32 1-361); conditions: protein: recombinant; tags: N-terminal GST; dsDNA, one strand shown
T7 sequence: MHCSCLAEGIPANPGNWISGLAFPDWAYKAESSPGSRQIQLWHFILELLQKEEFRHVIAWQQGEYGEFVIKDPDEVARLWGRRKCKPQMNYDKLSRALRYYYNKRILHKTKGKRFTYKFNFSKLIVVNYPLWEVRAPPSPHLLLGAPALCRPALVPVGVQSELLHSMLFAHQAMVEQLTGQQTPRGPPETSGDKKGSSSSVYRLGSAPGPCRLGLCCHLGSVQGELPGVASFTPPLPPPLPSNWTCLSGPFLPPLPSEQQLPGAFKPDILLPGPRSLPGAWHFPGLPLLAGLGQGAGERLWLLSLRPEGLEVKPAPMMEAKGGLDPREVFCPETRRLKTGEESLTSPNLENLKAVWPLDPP
How it was run: as §1

[13] = target: T8, ETS2 (Homo sapiens, UniProt P15036 1-469); conditions: protein: recombinant; tags: N-terminal GST; dsDNA, one strand shown
T8 sequence: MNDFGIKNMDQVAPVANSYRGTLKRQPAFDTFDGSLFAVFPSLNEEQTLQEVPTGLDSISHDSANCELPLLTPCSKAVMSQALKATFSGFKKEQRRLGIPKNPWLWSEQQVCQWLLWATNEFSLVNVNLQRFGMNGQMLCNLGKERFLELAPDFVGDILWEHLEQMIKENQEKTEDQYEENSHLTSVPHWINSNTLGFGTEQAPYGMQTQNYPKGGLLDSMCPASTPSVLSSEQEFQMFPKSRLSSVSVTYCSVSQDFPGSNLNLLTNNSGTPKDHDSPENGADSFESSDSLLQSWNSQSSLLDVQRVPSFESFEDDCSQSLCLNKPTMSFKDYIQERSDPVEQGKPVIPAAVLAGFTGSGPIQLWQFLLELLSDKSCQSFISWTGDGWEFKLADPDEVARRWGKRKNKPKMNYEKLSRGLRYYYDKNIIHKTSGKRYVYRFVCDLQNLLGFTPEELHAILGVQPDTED
How it was run: as §1

[14] = target: T9, SPDEF (Homo sapiens, UniProt O95238 1-335); conditions: protein: recombinant; tags: N-terminal GST; dsDNA, one strand shown
T9 sequence: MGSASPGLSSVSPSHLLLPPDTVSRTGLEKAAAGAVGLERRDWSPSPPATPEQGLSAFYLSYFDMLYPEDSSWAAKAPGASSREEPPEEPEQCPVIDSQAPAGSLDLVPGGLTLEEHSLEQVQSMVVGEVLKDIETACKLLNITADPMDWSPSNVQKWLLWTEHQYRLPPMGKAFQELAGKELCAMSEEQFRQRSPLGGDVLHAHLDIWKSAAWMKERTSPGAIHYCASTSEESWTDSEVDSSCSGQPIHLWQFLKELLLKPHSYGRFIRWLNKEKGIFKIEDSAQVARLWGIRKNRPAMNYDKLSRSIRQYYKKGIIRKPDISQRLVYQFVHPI
How it was run: as §1

[15] = target: T10, ETV7 (Homo sapiens, UniProt Q9Y603 1-341); conditions: protein: recombinant; tags: N-terminal GST; dsDNA, one strand shown
T10 sequence: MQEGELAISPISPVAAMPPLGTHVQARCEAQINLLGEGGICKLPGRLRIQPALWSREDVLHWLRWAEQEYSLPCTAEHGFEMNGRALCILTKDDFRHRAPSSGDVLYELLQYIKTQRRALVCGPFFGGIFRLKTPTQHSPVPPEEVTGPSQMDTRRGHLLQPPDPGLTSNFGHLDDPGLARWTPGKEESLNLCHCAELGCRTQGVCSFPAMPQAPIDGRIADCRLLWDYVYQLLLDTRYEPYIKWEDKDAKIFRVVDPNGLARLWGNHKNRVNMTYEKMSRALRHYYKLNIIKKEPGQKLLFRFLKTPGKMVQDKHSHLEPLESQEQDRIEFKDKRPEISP
How it was run: as §1

[16] = target: T11, ELF5 (Homo sapiens, UniProt Q9UKW6-2 1-255); conditions: protein: recombinant; tags: N-terminal GST; dsDNA, one strand shown
T11 sequence: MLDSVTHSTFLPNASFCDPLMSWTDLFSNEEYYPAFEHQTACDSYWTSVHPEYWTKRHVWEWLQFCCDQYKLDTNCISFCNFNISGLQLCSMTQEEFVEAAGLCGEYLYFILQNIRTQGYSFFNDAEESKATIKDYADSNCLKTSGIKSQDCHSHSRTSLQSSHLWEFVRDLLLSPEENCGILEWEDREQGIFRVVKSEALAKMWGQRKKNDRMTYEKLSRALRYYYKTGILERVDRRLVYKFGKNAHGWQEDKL
How it was run: as §1

[17] = target: T12, ETV3 (Homo sapiens, UniProt P41162-2 1-143); conditions: protein: recombinant; tags: N-terminal GST; dsDNA, one strand shown
T12 sequence: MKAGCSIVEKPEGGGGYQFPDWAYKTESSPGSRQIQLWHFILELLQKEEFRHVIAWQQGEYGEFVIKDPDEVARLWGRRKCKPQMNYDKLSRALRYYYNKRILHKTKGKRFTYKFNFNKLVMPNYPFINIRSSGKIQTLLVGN
How it was run: as §1

[18] = target: ETV6 (Homo sapiens, UniProt P41212 1-452); conditions: protein: recombinant; tags: N-terminal GST; dsDNA, one strand shown
Sequence of ETV6 (P41212 whole entry): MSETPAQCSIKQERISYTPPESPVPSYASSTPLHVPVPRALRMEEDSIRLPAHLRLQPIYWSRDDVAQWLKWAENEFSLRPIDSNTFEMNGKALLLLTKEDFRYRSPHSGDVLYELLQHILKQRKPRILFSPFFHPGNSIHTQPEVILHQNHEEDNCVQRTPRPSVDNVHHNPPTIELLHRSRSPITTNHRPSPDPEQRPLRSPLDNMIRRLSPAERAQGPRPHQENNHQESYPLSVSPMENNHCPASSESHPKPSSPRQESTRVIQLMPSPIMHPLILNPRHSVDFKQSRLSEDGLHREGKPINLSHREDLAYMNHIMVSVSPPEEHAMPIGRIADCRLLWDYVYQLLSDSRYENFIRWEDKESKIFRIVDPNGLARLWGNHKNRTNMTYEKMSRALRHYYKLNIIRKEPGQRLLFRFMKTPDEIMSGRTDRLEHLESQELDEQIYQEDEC
How it was run: as §1

Sequence	binding signal [1]	binding signal [2]	binding signal [3]	binding signal [4]	binding signal [5]	binding signal [6]	binding signal [7]	binding signal [8]	binding signal [9]	binding signal [10]	binding signal [11]	binding signal [12]	binding signal [13]	binding signal [14]	binding signal [15]	binding signal [16]	binding signal [17]	binding signal [18]
TTAGCA	1.23 fold enrichment (6-mer frequency, TF over GST control)	1.15 fold enrichment (6-mer frequency, TF over GST control)	1.7 fold enrichment (6-mer frequency, TF over GST control)	1.22 fold enrichment (6-mer frequency, TF over GST control)	1.33 fold enrichment (6-mer frequency, TF over GST control)	1.33 fold enrichment (6-mer frequency, TF over GST control)	1.27 fold enrichment (6-mer frequency, TF over GST control)	1.3 fold enrichment (6-mer frequency, TF over GST control)	2.38 fold enrichment (6-mer frequency, TF over GST control)	1.32 fold enrichment (6-mer frequency, TF over GST control)	1.29 fold enrichment (6-mer frequency, TF over GST control)	1.26 fold enrichment (6-mer frequency, TF over GST control)	1.16 fold enrichment (6-mer frequency, TF over GST control)	1.23 fold enrichment (6-mer frequency, TF over GST control)	1.19 fold enrichment (6-mer frequency, TF over GST control)	1.15 fold enrichment (6-mer frequency, TF over GST control)	1.19 fold enrichment (6-mer frequency, TF over GST control)	1.25 fold enrichment (6-mer frequency, TF over GST control)
AACACA	1.31 fold enrichment (6-mer frequency, TF over GST control)	1.33 fold enrichment (6-mer frequency, TF over GST control)	1.13 fold enrichment (6-mer frequency, TF over GST control)	1.33 fold enrichment (6-mer frequency, TF over GST control)	1.32 fold enrichment (6-mer frequency, TF over GST control)	1.42 fold enrichment (6-mer frequency, TF over GST control)	1.49 fold enrichment (6-mer frequency, TF over GST control)	1.26 fold enrichment (6-mer frequency, TF over GST control)	1.1 fold enrichment (6-mer frequency, TF over GST control)	1.27 fold enrichment (6-mer frequency, TF over GST control)	1.39 fold enrichment (6-mer frequency, TF over GST control)	1.34 fold enrichment (6-mer frequency, TF over GST control)	1.38 fold enrichment (6-mer frequency, TF over GST control)	1.41 fold enrichment (6-mer frequency, TF over GST control)	1.46 fold enrichment (6-mer frequency, TF over GST control)	1.36 fold enrichment (6-mer frequency, TF over GST control)	1.35 fold enrichment (6-mer frequency, TF over GST control)	1.29 fold enrichment (6-mer frequency, TF over GST control)
